According to PubChem BioAssay AID1851 (National Center for Advancing Translational Sciences (NCATS), 2009):
The campaign covered roughly 16,000 compounds. About 2,600 (16%) were called active. Not shown: some 20% with an inconclusive outcome. The list is a sample of the results. Unmarked numbers belong to inactive results. Calls come from the whole dose curve; as a rule, active = well fitted curve in the direction sought with a large enough effect; inconclusive = small, poorly fitted or top-dose-only effect, or effect the other way; inactive = no such curve, though single readings can be large or run the other way.

Target: Cytochrome P450 2D6 (Homo sapiens) (UniProt P10635)
Sequence (P10635 whole entry, looked up): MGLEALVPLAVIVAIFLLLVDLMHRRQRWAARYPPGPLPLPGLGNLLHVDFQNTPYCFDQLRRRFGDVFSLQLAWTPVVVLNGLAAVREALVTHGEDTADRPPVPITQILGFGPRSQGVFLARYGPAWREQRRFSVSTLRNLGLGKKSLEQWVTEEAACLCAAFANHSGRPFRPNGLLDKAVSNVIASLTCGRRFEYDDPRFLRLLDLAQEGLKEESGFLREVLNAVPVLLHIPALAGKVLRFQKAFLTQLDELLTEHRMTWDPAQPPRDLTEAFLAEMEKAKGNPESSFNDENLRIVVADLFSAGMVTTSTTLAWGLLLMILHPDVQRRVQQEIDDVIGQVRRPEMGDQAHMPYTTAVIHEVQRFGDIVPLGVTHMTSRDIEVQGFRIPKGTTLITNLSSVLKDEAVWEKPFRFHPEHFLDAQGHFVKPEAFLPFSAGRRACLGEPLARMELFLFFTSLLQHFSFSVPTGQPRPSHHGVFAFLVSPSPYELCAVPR
Assay: Cytochrome panel assay with activity outcomes
Settings: recombinant CYP, pro-luciferin dealkylation, luminescence, p450-cyp2d6; series mostly up to 57.1 µM; activity, negative = inhibition: at the top concentration
% is set by controls: 0 for no effect and ±100 for the full control effect.

| SMILES | activity, negative = inhibition | AC50 |
| --- | --- | --- |
| Clc1ccc2c(NCCNc3ccnc4cc(Cl)ccc34)ccnc2c1 | -10.3% [at 11.4 µM] | – |
| CCOc1cc2[nH]c(=O)n(CCCC(=O)NCc3ccc(OC)cc3)c(=O)c2cc1OCC | -1.12% | – |
| Cc1ccc(Sc2ccc(NC(=O)c3ccc(S(C)(=O)=O)cc3Cl)cc2)cc1 | -9.39% | – |
| CCOCC(=O)Nc1c(C(=O)Nc2ccccc2OC)oc2ccccc12 | 7.99% | – |
| COc1ccc(-n2c(CNc3ccc(C)cc3)nnc2SCC(=O)Nc2nc(-c3ccccc3)cs2)cc1 | -1.16% | – |
| NC(=O)c1nnn(Cc2cc(Cl)c(C(=O)c3ccc(Cl)cc3)c(Cl)c2)c1N | -20.8% [at 11.4 µM] | – |
| CCn1c(SCc2ccc(Cl)cc2Cl)nc2nc3c(cc2c1=O)CCCC3 | – | 1.26 µM (active) |
| CC(C)(C)c1ccc(OCC(=O)NNC(=O)CCc2ccccc2)cc1 | -16.1% | – |
| O=c1[nH][nH]c(=S)c(=O)[nH]1 | 0.16% [at 11.4 µM] | – |
| Cc1ccccc1CNc1ncnc2c1ncn2[C@@H]1O[C@@H](CO)[C@H](O)[C@@H]1O | -5.35% | – |
| C[C@@H]1C[C@@H]2[C@H]3CCC4=CC(=O)C=C[C@]4(C)[C@]3(Cl)[C@@H](O)C[C@@]2(C)[C@@]1(O)C(=O)CO | 15% | – |
| Cc1ccc(C)c(NC(=O)Cn2nnc(C(=O)NCc3cccs3)c2N)c1 | -4.92% | – |
| O=C(Oc1cccc(Br)c1)c1cccnc1 | 6.26% | – |
| COc1cccc(Nc2ncc3ncc(=O)n(C4CC4)c3n2)c1 | -7.19% | – |
| O=C(c1ccccc1)N(Cc1ccco1)C1CCS(=O)(=O)C1 (stereo not drawn) | 0.77% | – |
| O=c1[nH]c(=O)n(Cc2ccco2)c2c1C(C(F)(F)F)(C(F)(F)F)N=C(CCC1CCCCC1)N2 | -3.9% | – |
| CCc1cc2c(=O)n(-c3ccccc3)c(=S)[nH]c2s1 | -4.86% | – |
| CNC(=S)N1N=C(c2ccc(OC)cc2)CC1c1ccc(N(C)C)cc1 (stereo not drawn) | -18.3% | – |
| CCC(=O)NNc1cc(=O)c2c(=O)n(C)c(=O)n(C)c2[nH]1 | -4.88% | – |
| CN(CCc1ccccn1)c1ccc2c(c1)Cc1ccccc1-2 | – | 3.16 µM (active) |
| COC(=O)c1nnn(Cc2ccccc2)c1N | -25.1% | – |

| SMILES | activity, negative = inhibition | AC50 |
| --- | --- | --- |
| CCN(CC)CC#CCC(C)(c1ccccc1)c1ccccc1 | – | 0.891 µM (active) |
| O=C(Nc1ccccc1)[C@@]12C[C@@H]1/C(=N/O)c1ccccc1O2 | -2.77% | – |
| Cn1c2c(c(=O)n(C)c1=O)C(C(F)(F)F)(C(F)(F)F)N=C(c1ccc(Cl)cc1)N2 | 18.2% | – |
| O=C1c2ccccc2C2=Nc3ccccc3SC(c3ccccc3F)C12 (stereo not drawn) | -29.3% | – |
| CC(=C\C(=O)O)/C(=C/c1ccccc1)C(=O)O | -7.05% | – |
| COc1ccc(-n2c(=O)c(-c3cccs3)nc3cnc(N4CCNCC4)nc32)cc1 | -7.8% | – |
| N=C(N)C(N=Nc1ccccc1)C(=N)N (stereo not drawn) | -0.561% [at 11.4 µM] | – |
| CCOc1[nH]n(-c2ccc(Cl)cc2)c(=O)c1C=Nc1ccc(Cl)cc1 | 1.47% | – |
| CN1CCc2nc(N)nc(-c3nc(N)nc4c3CN(C)CC4)c2C1 | 8.94% [at 11.4 µM] | – |
| CCn1c(CC(=O)Nc2ccc(C)cc2)nnc1SCC(=O)NCCc1ccccc1 | – | inactive |
| COCC(=O)N1CCC2(CCN(Cc3ccncc3)CC2)CC1 | – | 6.31 µM (active) |
| CCn1c(SCc2ccc(C)cc2)nnc1-c1nn(-c2ccccc2)ccc1=O | -12.7% | – |
| O=c1c(-c2cc(F)cc(F)c2)nc2cnc(N3CCOCC3)nc2n1-c1ccccc1 | 0.324% | – |
| Cc1nnc(C)n1/N=C/c1cccs1 | -40.9% | – |
| Cc1c(-c2ccccc2)oc2c(C(=O)OCCN3CCCCC3)cccc2c1=O | – | 7.94 µM (active) |
| COCC(=O)Oc1c(S(=O)(=O)c2ccc(C)cc2)c(C)nn1-c1ccccc1 | -6.87% | – |
| CC(NC(=O)c1ccc(Cl)cc1)c1nnc(SCc2ccc([N+](=O)[O-])cc2)n1C (stereo not drawn) | -14.9% | – |
| O=C(Nc1cc(-c2nc3ccccc3s2)ccc1Cl)c1ccc2c(c1)OCO2 | -26.9% | – |
| Cc1ccccc1N1CCN(C(=O)c2ccccc2NC(=O)/C=C\C(=O)O)CC1 | 2.71% | – |
| c1csc(CNc2ncncc2-c2ccoc2)c1 | – | 15.8 µM (active) |
| Cc1oc(=O)c(NC(=O)c2ccccc2)cc1C(=O)c1ccccc1 | -15.9% | – |

| SMILES | activity, negative = inhibition | AC50 |
| --- | --- | --- |
| COc1ccc(C(=O)N2CCC3(CC2)CN(C(=O)Nc2cccc(C#N)c2)C3)cc1 | 2.7% | – |
| CC(=O)OC[C@@H]1O[C@@H](O/N=C2/C[C@@H](O)[C@@H](O)[C@@H]3[C@@H]4C(=O)N(Cc5ccccc5)C(=O)[C@H]4CC[C@@H]23)[C@H](OC(C)=O)[C@H](OC(C)=O)[C@@H]1OC(C)=O | – | 3.98 µM (active) |
| COc1ccccc1NC(=O)Nc1nc(-c2cccnc2)nc2ccccc12 | -2.94% | – |
| COc1cc(/C=N/NC(=O)c2cccc([N+](=O)[O-])c2)ccc1OCc1ccc(C)cc1 | -1.87% | – |
| CCOc1c2ccc(C(=O)NCc3ccccc3OC)cc2nn1CC | -13.2% | – |
| Cc1ccc2cc(CCNC(=O)c3ccc(Br)o3)c(=O)[nH]c2c1 | -5.59% | – |
| C[C@@](N)(Cc1c[nH]c2ccccc12)C(=O)O | 5.35% [at 11.4 µM] | – |
| CS(=O)(=O)N1CCC2(CCCN(c3ccncc3)C2)CC1 | -9.57% | – |
| CCNC(=O)NC1(C(=O)Nc2ccc3c(c2)OCCO3)CCCCC1 | 6.31% | – |
| NS(=O)(=O)c1cc(Cl)c(Cl)c(S(N)(=O)=O)c1 | -1.87% [at 25.6 µM] | – |
| CCCN1CCC(=NNC(=O)c2ccc(Br)o2)CC1 | – | 7.08 µM (active) |
| Oc1ccc(-c2[nH]ncc2-c2ccc(Cl)cc2)c(O)c1 | – | 8.91 µM (active) |
| O=C(CNC(=O)c1ccc([N+](=O)[O-])cc1)c1ccccc1 | 3.96% | – |
| S=C(S)NCCN1CCNCC1 | -7.83% [at 11.4 µM] | – |
| Cn1c(=O)c(CCc2ccccc2)nc2cncnc21 | -15% | – |
| CC[C@H](C(=O)c1cccs1)C(O)(C(F)(F)F)C(F)(F)F | – | 3.16 µM (active) |
| N[C@H](C(=O)O)c1nn[nH]n1 | 4.99% | – |
| COc1cccc(CNC(=O)CCNC(=O)Cn2ccc3ccccc3c2=O)c1 | -19.9% | – |
| COc1ccc(COC(=O)N/N=C2/C[C@@H](O)[C@@H](O)[C@@H]3[C@@H]4C(=O)N(C(C)(C)C)C(=O)[C@H]4CC[C@H]23)cc1 | 19.2% [at 11.4 µM] | – |
| COc1cccc([C@@H]2Oc3ccc(OC)cc3/C(=N/O[C@@H](C)CN3CCCc4nc(C)c(C)cc43)[C@@H]2O)c1 | – | 3.98 µM (active) |
| O=C(c1cccs1)N1CCN(C(=O)C(c2ccccc2)c2ccccc2)CC1 | – | 10 µM (active) |
